# CBX7 AlphaScr: CBX7 inhibition, primary AlphaScreen; O95931; AlphaScreen His6-CBX7 / biotin-H3K27me3 peptide binding; active compounds read low; normalised signal (fraction of DMSO) (test concentration not listed); 66,000 tested, 1.1% active; in the data active = normalised signal below about 0.5
# Target sequence (O95931 whole entry, looked up): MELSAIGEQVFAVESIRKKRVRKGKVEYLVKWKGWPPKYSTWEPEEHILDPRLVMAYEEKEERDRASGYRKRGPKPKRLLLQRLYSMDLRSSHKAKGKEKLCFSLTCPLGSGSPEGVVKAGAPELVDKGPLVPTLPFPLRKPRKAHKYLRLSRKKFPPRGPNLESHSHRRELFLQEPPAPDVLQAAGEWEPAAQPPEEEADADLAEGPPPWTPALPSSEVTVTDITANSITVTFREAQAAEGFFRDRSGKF
# The depositor's hits bear a star. The full list was thinned out, with hits kept by preference.
SMILES,CBX7 AlphaScr
Cc1ccccc1OCc1nc(C#N)c(N2CCN(c3ccccc3)CC2)o1,0.42*
COc1ccccc1NC1c2ccccc2C(=O)N1Cc1ccccc1 (centres undefined),1.06
Cc1ccc(CNC(=O)CN2C(=O)COc3ccc(C(C)(C)C)cc32)cc1,1.11
CCc1ccc(NC(=O)N(CCC(C)C)C2CCN(C(C)C)CC2)cc1,1.07
N#Cc1nc(COc2ccc(Br)cc2)oc1N1CCN(Cc2ccccc2)CC1,0.652
CC(C)Cc1ccc(-c2cc(C(=O)NCCCN3CCOCC3)c3ccccc3n2)cc1,1.01
Cc1ccccc1-c1nc(CS(=O)(=O)CC(=O)NCc2ccc(Cl)cc2)c(C)o1,0.989
CCCCN(CCCNC(=O)c1cc(-c2ccncc2)nc2ccccc12)c1ccccc1,0.767
COCCCNC(=O)C1CCCN(Cc2nc(-c3ccc(Cl)cc3)oc2C)C1 (centres undefined),1.02
CC(=O)N1CCC(N(C(=O)Nc2ccc(C)c(C)c2)C2CCC(C)CC2)CC1 (centres undefined),1.01
c1ccc(Nc2nc(-c3cccs3)cs2)cc1,0.899
C=CCn1c(SCc2cccnc2)nc2cc(C(=O)NCC3CCCO3)ccc2c1=O (centres undefined),1.03
O=C(Nc1nc2c(Cl)cccc2s1)c1ccc(S(=O)(=O)N2CCCC2)cc1,1.04
Cc1ccccc1-c1nc(CS(=O)(=O)CC(=O)N2CCN(Cc3ccccc3)CC2)c(C)o1,0.694
Cc1ccc(NC(=O)C2CCN(S(=O)(=O)c3ccc4c(c3)CCC(=O)N4)CC2)cc1Cl,1.17
COc1ccc(OC)c(Nc2nc(-c3sc(C)nc3C)cs2)c1,0.84
C=CCN(CC=C)S(=O)(=O)c1ccc(C(=O)Nc2nnc(COC)o2)cc1,0.0685*
COc1cc(OC)cc(-c2nnc(NC(=O)c3ccc(S(=O)(=O)N(C)Cc4ccccc4)cc3)o2)c1,0.0762*
Cc1cccc2nc(-c3ccccn3)c(Nc3ccc(F)cc3)n12,0.0586*
Cc1ccc(Nc2c(-c3ccccc3)nc3cc(C)ccn23)cc1,1.2
CCCCc1ccc(NC(=O)CSc2nccn2-c2ccc(F)cc2)cc1,0.835
COc1ccccc1CNc1ccc2c(c1)ncn2C(C)(C)C,0.665
O=C(Nc1c2c(nn1-c1cccc(Cl)c1)CS(=O)(=O)C2)c1ccc(F)cc1,1.1
Cc1nc2ccccn2c1-c1csc(Nc2ccc(N(C)C)cc2)n1,0.466*
COc1ccc(-c2noc(N(C)CC(=O)Nc3cc(C)on3)n2)cc1,0*
SMILES,CBX7 AlphaScr
COc1ccc(-c2nnc(NC(=O)c3ccc(S(=O)(=O)N4CCOCC4)cc3)o2)c(OC)c1,0.583
CCN(CC)c1ccc(Nc2nc(-c3c(C)nc4cc(C)ccn34)cs2)cc1,0.235*
N#Cc1nc(COc2ccccc2F)oc1N1CCN(Cc2ccccc2)CC1,0.456*
O=C(NCc1ccccn1)c1ccc2c(c1)N(Cc1ccccc1F)C(=O)CS2,0.806
Cc1ccc(-c2[nH]c(-c3ccc(F)cc3)nc2SCC(=O)Nc2ccc3c(c2)OCO3)cc1,0.939
Cc1ccc(C(=O)Nc2ccc3nc(N4CCCCC4)cc(C)c3c2)cc1C,1.17
O=S(=O)(Nc1nc2ccccc2nc1NCCC1=CCCCC1)c1ccc(Br)cc1,1.05
CCOC(=O)c1c(NC(=O)c2ccc(F)cc2)sc2c1CCCCC2,1.44
CCc1nnc(NC(=O)c2ccc(S(=O)(=O)N(CC(C)C)CC(C)C)cc2)o1,0.104*
O=C(NCc1ccccc1)c1cc(=O)[nH]c2ccc(S(=O)(=O)N3CCCCC3)cc12,1.02
Cc1ccc(Nc2c(-c3ccsc3)nc3cccc(C)n23)cc1,0.919
CCC1CCCCN1S(=O)(=O)c1ccc(C(=O)Nc2nnc(-c3cccs3)o2)cc1 (centres undefined),0.908
CS(=O)(=O)N1CCC(C(=O)NCCc2ccc(Cl)cc2)CC1,1.04
O=C(Cc1ccc(-n2c(=O)[nH]c3ccsc3c2=O)cc1)Nc1ccccc1,0.986
CC(CC(=O)NCCc1ccc(S(N)(=O)=O)cc1)CC1=NS(=O)(=O)c2ccccc2N1 (centres undefined),1.07
COc1ccc(C(=O)NCc2nnc(SCC(=O)Nc3ccc(F)cc3)o2)cc1OC,0.973
O=C(Nc1nccs1)c1ccc(S(=O)(=O)N2CCOCC2)cc1,1.12
Cc1ccc(S(=O)(=O)Nc2ccccc2CNc2cccc(C)c2C)cc1,0.935
COc1ccc(C2(CNC(=O)c3cc4ccccc4o3)CCCC2)cc1OC,0.907
O=C(NCc1ccccn1)c1ccc2c(c1)N(Cc1ccc(F)cc1)C(=O)c1ccccc1S2=O (centres undefined),0.539
CCOc1ccc(C2C(=O)N(C3CCCCCC3)CC(=O)N2C2CCCCCCC2)cc1OC (centres undefined),0.748
c1ccc(-c2nnc3ccc(N4CCOCC4)nn23)cc1,0.961
CCC1Oc2ccccc2N(CC(=O)NC(C)C)C1=O (centres undefined),0.995
CCC(=O)Nc1nc(C)c(-c2csc(Nc3ccccn3)n2)s1,0.879
CCOc1ccc(NC(=O)c2sc3ncn(Cc4ccccc4F)c(=O)c3c2C)cc1,1.12
SMILES,CBX7 AlphaScr
Cc1nc(C)c(-c2csc(Nc3cccc(O)c3)n2)s1,0.538
CCCCNC(=O)CN1C(=O)COc2ccc(C(C)(C)C)cc21,0.935
O=S1(=O)N=C(Nc2ccc(F)cc2)c2ccccc21,0.899
O=C1C2=C(Nc3ccccc3SC2c2ccc3c(c2)OCO3)c2ccccc21 (centres undefined),0.354*
Cc1cccc(Nc2nc(-c3sc(C)nc3C)cs2)c1,0.447*
CCOC(=O)c1[nH]cnc1C(=O)Nc1ccc(OC)cc1,0.066*
Cc1ccc(-c2noc(CN3CCOCC3)n2)cc1,1.33
